Compound activity deposited in PubChem by National Center for Advancing Translational Sciences (NCATS).
Most compounds without a hit are left out; they make up all but 0.89% or so of the library.
Eya2 phos inh = blocks the phosphatase activity of human Eya2. O00167. recombinant Eya2, OMFP fluorescence dephosphorylation (OMFP is methylfluorescein phosphate). Potency, µM (highest dose often 76.9 µM), without a hit: at the top dose activity, negative = inhibition, hits mostly inhibitors. 330,000 compounds, 0.006% hits; further: potency means the concentration at half of the fitted maximal effect; on the % scale 0 is the no-effect control and ±100 the full control effect
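Eya2 (0.2 uM) preincubated 10 min at ambient with compound, then OMFP substrate added at 50 uM; 10 min reaction in 50 mM HEPES pH 7.5, 50 mM NaCl, 5 uM MgCl2, 0.05% BSA, 1 mM DTT. Fluorescence read at Ex 485/Em 525 nm.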
MBNL1 CUG block = inhibitors of human MBNL1 binding to CUG repeat RNA; Q9NR56; TR-FRET MBNL1-His/biotin-(CUG)12 binding, 665/545 ratio; Potency, µM (series often up to 57.5 µM), without a hit: top-dose activity change, negative = inhibition, actives largely listed as inhibitors; 280,000 compounds, 0.036% hits; AID 2675; active means well fitted inhibition curve with a large enough effect in the signal ratio, with a control signal flat, not every such curve was filed as active; inconclusive means small, poorly fitted or top-dose-only effect, or effect the other way, or a change in a side signal; inactive means no such curve, though single readings can be large or run the other way; the % refers to the signal ratio; further: potency means the concentration at half of the fitted maximal effect; on the % scale 0 is the no-effect control and ±100 the full control effect
Target sequence (Q9NR56 whole entry, looked up): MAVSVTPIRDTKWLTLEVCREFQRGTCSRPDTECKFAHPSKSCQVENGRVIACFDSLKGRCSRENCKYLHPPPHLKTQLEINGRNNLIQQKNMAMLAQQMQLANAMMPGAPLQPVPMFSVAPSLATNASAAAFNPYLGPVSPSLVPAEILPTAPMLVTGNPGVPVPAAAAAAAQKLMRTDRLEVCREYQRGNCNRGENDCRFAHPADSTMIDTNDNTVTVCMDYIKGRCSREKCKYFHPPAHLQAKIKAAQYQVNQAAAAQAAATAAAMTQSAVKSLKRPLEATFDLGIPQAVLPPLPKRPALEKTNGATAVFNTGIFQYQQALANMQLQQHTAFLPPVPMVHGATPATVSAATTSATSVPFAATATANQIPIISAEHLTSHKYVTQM
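Compounds (final 92 nM to 58 uM) are added to His-tagged MBNL1 and biotin-(CUG)12, then terbium anti-His antibody and streptavidin-XL665 (5 nM final). After 60 min at room temperature, the 665/545 nm ratio is read.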
CBFb RUNX1 block = CBF-beta/RUNX1 interaction disruption; Q01196+Q13951; AlphaScreen CBFb-His/RUNX1-biotin binding, biochemical; Potency, µM (series often up to 59.8 µM), for the others: top-dose activity, negative = inhibition, actives largely listed as inhibitors; 230,000 tested, under 10 active; further: % of control where 0% means no effect
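CBFb-His/RUNX1-biotin, 30 nM each, preincubated 20 min RT; compound 15 min RT; Ni + streptavidin beads 50 ng each, 90 min RT; AlphaScreen read.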
Six1-Eya2 blk = Six1/Eya2 interaction inhibition; Q15475+O00167; AlphaScreen GST-Six1/His-Eya2 binding, biochemical; stronger effect = lower value; activity change, % (test concentration not listed); 360,000 compounds, 0.56% hits; AID 651725; in the data active means activity change below about -65%; inconclusive means mostly about -30% to -63%; further: on the % scale 0 is the no-effect control and ±100 the full control effect
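Homogeneous AlphaScreen proximity assay pairing GST-Six1 with His-tagged Eya2 (added as 5X mix: 250 nM and 500 nM) in 50 mM Tris pH 8.0, 300 mM NaCl, 1 mM TCEP. Glutathione donor and nickel acceptor beads; 1 h, 37 °C, dark.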
CtBP-E1A inh = inhibitors of CtBP/E1A interaction; AlphaScreen GST-E1A/His-CtBP binding, 1536-well; stronger effect = lower value; AID 651724; activity change, % (concentration not given with the values); 340,000 compounds, 0.49% hits; in the data active means activity change below about -65%; inconclusive means mostly about -30% to -63%; further: on the % scale 0 is the no-effect control and ±100 the full control effect
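Homogeneous bead-based format: GST-tagged E1A captured on glutathione donor beads, His-tagged CtBP on nickel acceptor beads; compounds precede bead addition by 2 h at 37 °C.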
L3MBTL1 block = L3MBTL1 (human) inhibition; Q9Y468; AlphaScreen L3MBTL1–H3K9me1 peptide binding; Potency, µM (series often up to 57.1 µM), without a hit: at the highest dose activity, negative = inhibition, usual class: inhibitors; 230,000 compounds, 0.66% hits; AID 485360; further: potency means the concentration at half of the fitted maximal effect; on the % scale 0 is the no-effect control and ±100 the full control effect; nearly all actives have a fitted effect of over 60% in size
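Displacement of a biotinylated histone H3(1-15) peptide monomethylated at Lys9 (75 nM) from L3MBTL1 (50 nM) was measured by AlphaScreen after a 30 min room-temperature compound incubation; cefsulodin titration served as intraplate control.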
Active calls of the source: *; ? = inconclusive; nt = no result given; [ ] = remark or other dose. Unless noted, the call rests on the fitted dose curve; in most records, active means well fitted curve in the direction sought with a large enough effect; inconclusive means small, poorly fitted or top-dose-only effect, or another doubt; inactive means no such curve, though single readings can be large; an effect the other way counts as inactive or inconclusive.

SMILES | Eya2 phos inh | MBNL1 CUG block | CBFb RUNX1 block | Six1-Eya2 blk | CtBP-E1A inh | L3MBTL1 block
Cc1ccc(-c2csc3nc(SCC(=O)Nc4ccc(Cl)c(C(=O)O)c4)[nH]c(=O)c23)cc1 | 3% | 2% | nt | -70* | nt | nt
Cc1onc(-c2ccccc2)c1C(=O)NC(=S)NNC(=O)c1ccc(O)cc1 | 0% | ? | ? | -9 | -4 | 34%
Cn1cccc1-c1cc(C(=O)N/N=C/c2cc(Br)ccc2O)[nH]n1 | -4% | 38% | nt | -83* | -87* | nt
COc1ccc(Br)cc1/C=c1\sc2nc(-c3ccco3)nn2c1=O | -11% | 5% | ? | -24 | -2 | 7.9µM*
CC/C(=N\Nc1ccccc1[N+](=O)[O-])c1ccc(O)cc1 | 0% | ? | nt | ? | -71* | 25µM*
Cc1ccc(S(=O)(=O)N2c3ccccc3OCC2c2ccccc2)cc1 (stereo not drawn) | -4% | -3% | -3% | 6 | 0 | 13%
O=c1c2ccccc2nc2c3ccccc3c(NCc3cccnc3)nn12 | 2% | nt | 8% | -4 | -22 | ?
O=c1c2ccccc2nc(N/N=C/c2ccc(O)cc2)n1O | -9% | -11% | 6% | 0 | 5 | -2%
Cc1cc2c(OCC(CNC(C)(C)C)OC(=O)c3ccccc3)cccc2[nH]1 (stereo not drawn) | nt | nt | 12% | nt | nt | nt
COc1ccc(C(=O)Nn2c(SCC(=O)NC3CCCCC3)nc3ccccc3c2=O)cc1 | 12% | -6% | -8% | -14 | -27 | nt
CCC(C(=O)Nc1ccc(C(=O)Nc2ccccc2C(=O)O)cc1)c1ccccc1 (stereo not drawn) | -4% | -7% | nt | ? | -81* | nt
CCOC(=O)C1Nc2ccc(C(=O)O)cc2C2C=CCC12 (stereo not drawn) | -11% | ? | nt | ? | -22 | -8%[2.29 µM]
Cc1ccc(S(=O)(=O)N2CCOCC2)cc1NC(=O)CSc1nnc(NC2CC2)s1 | 28% | nt | nt | 4 | -1 | -5%
COc1ccc2c(c1)-c1c(sn(-c3ccccc3)c1=S)C(C)(C)N2 | -9% | 8% | nt | -17 | -5 | 32µM*
COC(=O)c1cn(NC(=O)c2cnccn2)c(=O)c2ccccc12 | -15% | -19% | -6% | ? | ? | -28%
COc1cc2[nH]c(=O)n(CCCCCC(=O)N3CC=C(c4ccccc4)CC3)c(=O)c2cc1OC | -22% | 2% | -1% | ? | -93* | nt
CC(C)c1nc(C(=O)N2CCCC(CCC(=O)N(C)CCc3ccccn3)C2)cs1 (stereo not drawn) | 0% | -14% | 6% | -1 | nt | 0%
Cc1nnc2sc(SCC(=O)Nc3ccc(Cl)cc3)nn2c1=O | 17% | 12% | ? | ? | -88* | nt
Nc1c(S(=O)(=O)c2cccs2)c2nc3ccccc3nc2n1/N=C/c1cccc(O)c1 | 16% | 16% | 8% | -87* | -92* | 2%
Cc1cc(Cl)ccc1OCCCC(=O)NCCN1C(=O)S/C(=C\c2cccnc2)C1=O | -11% | 31% | -2% | -6 | -1 | -4%
COc1ccc(-c2coc3c(C)c4oc(=O)c(CCC(=O)O)c(C)c4cc23)cc1 | -5% | -2% | nt | -77* | -72* | nt
O=C(CSc1ccc2nnc(-c3cccnc3)n2n1)Nc1ccc(F)cc1F | -4% | -11% | nt | ? | -69* | nt
CN(C(=O)CN1C(=O)c2ccccc2S1(=O)=O)C1CCCCC1 | 7% | nt | nt | 4 | 4 | 1%
O=[N+]([O-])c1ccc2[nH]c(O)c(N=NC(=S)Nc3cccnc3)c2c1 | 3% | ? | -16% | -80* | -88* | nt
Cc1cc(C)n2c(Nc3ccc4c(c3)OCCO4)c(-c3ccccn3)nc2n1 | nt | nt | nt | -89* | ? | nt
SMILES | Eya2 phos inh | MBNL1 CUG block | CBFb RUNX1 block | Six1-Eya2 blk | CtBP-E1A inh | L3MBTL1 block
CCN(CC)CCn1c(-c2ccccc2)nc2c(NCCO)nc(C)nc21 | nt | nt | 3% | nt | nt | nt
O=c1[nH]c(-c2ccccc2)c(-c2ccccc2)o1 | 8% | 10% | nt | -6 | -15 | nt
COc1ccc2c(c1)C(c1cc(OC)c(OC)c(OC)c1)CC(=O)O2 (stereo not drawn) | nt | nt | 24%[89.1 µM] | nt | nt | nt
Cc1nnc(SCC(=O)Nc2nccs2)o1 | -6% | -7% | nt | ? | -73* | nt
CN(C)c1ccc(CNc2ncc(Br)cc2Br)cc1 | 11% | 4% | -28% | -66* | ? | ?
C#CCOCCOCCOCCNc1nc(N2CCOCC2)nc(N2CCN(C(=O)CCCCCCCCCCNC(=O)[C@@H]([C@H](C)CC)n3cc(CCCCCN)nn3)CC2)n1 | -14% | nt | nt | -3 | 0 | -4%
O=C=Nc1ccc(Cl)c(Cl)c1 | nt | nt | 24%[21.7 µM] | nt | nt | nt
O=C(Oc1cccc2cccnc12)c1ccc(Br)o1 | -15% | 7% | -1% | -23 | -8 | -8%
